Drawing on PubChem BioAssay (NCATS), this text covers Potency for 20 molecules.

Records with an inconclusive call do not appear. Entries that show only a call come without a potency. Active and inactive are the calls of the source. Calls follow the shape of the dose curve; as a rule, active = well fitted curve in the direction sought with a large enough effect; inconclusive = small, poorly fitted or top-dose-only effect, or another doubt; inactive = no such curve, though single readings can be large; an effect the other way counts as inactive or inconclusive.

The target of assay [1] is Aldehyde dehydrogenase, mitochondrial (Homo sapiens) (UniProt P05091). The experiment in a line: qHTS for Inhibitors of the Aldehyde Dehydrogenase Family (ALDH2) Primary screen (AID 2061308). Also: nearly all actives have a fitted effect of over 55% in size. For orientation: In qHTS, concentration-response curves come from the screen itself.
Assay [2] has as its target Retinaldehyde dehydrogenase 3 (Homo sapiens) (UniProt P47895). The experiment in a line: qHTS for Inhibitors of the Aldehyde Dehydrogenase Family (ALDH1A3) Primary screen (AID 2061315).

Take `C=C(C(=O)O)[C@H]1C[C@]2(C)C(=O)CC[C@]23O[C@H]1C[C@@H]3C`: the Potency result in assay [1] and in assay [2] was “inactive” throughout.
`Cc1cc(NS(=O)(=O)c2ccc(NC(=O)Cc3ccc(Cl)cc3Cl)cc2)no1`: the Potency entry in assay [1] and in assay [2] was “inactive” each time.
In the case of `Cc1cc(C)n2ncc(C(=O)Nc3ccccc3C)c2n1`, the Potency result in assay [1] and in assay [2] was “inactive” in each case.
As for `COc1cccc(C2c3c(ncn(-c4ccccc4Br)c3=N)Oc3ccc4ccccc4c32)c1` (stereo not given), the Potency entry in assay [1] and in assay [2] was “inactive” throughout.
Turning to `NC(=O)c1ccc(-c2noc(-c3cccc(Cl)c3)n2)cc1`, the Potency entry in assay [1] and in assay [2] was “inactive” each time.
With `CCOc1ccc(COc2ccc(-c3nc4ccccc4[nH]3)cc2)cc1`, the Potency entry in assay [1] and in assay [2] was “inactive” each time.
`C[N+]1(CC2COC(c3ccccc3)(c3ccccc3)O2)CCCCC1` (stereo not given): the Potency result in assay [1] and in assay [2] was “inactive” each time.
With `COc1cccc(-c2ccc3ncnc(NCc4cccnc4)c3c2)c1`, the Potency entry in assay [1] and in assay [2] was “inactive” in each case.
Consider `Cn1nnnc1Sc1ncnc2scc(-c3ccc4c(c3)OCO4)c12`, for which the Potency result in assay [1] and in assay [2] was “inactive” in each case.
Take `CN(C)c1oc(-c2cccc3ccccc23)nc1C#N`: the Potency result in assay [1] and in assay [2] was “inactive” each time.
As for `N#Cc1cccc(NS(=O)(=O)c2ccc3c(c2)CCC(=O)N3)c1`, the Potency result in assay [1] and in assay [2] was “inactive” each time.
As for `Cc1nc(N2CCOCC2)c2nc(-c3ccccc3)n(CCN3CCCC3)c2n1`, the Potency result in assay [1] and in assay [2] was “inactive” throughout.
Take `CC(=O)Nc1ccc(S(=O)(=O)N2CCN(c3ccc(C(C)=O)cc3)CC2)cc1`: the Potency result in assay [1] and in assay [2] was “inactive” each time.
With `Cc1ccc2oc(NC3=NC(c4[nH]ncc4Cl)C4=C(CCCC4=O)N3)nc2c1` (stereo not given), the Potency result in assay [1] and in assay [2] was “inactive” in each case.
Turning to `O=C1NS(=O)(=O)C(c2ccccc2)C1c1ccccc1` (stereo not given), the Potency entry in assay [1] and in assay [2] was “inactive” throughout.
As to `C=C1[C@H]2CC[C@H](C(=O)O)[C@@]23CC[C@H](C3)C1(C)C`, the Potency result in assay [1] and in assay [2] was “inactive” each time.
Consider `O=C(Nc1nnc(-c2ccncc2)s1)Nc1ccc(Cl)cc1Cl`, for which the Potency result in assay [1] and in assay [2] was “inactive” each time.
Turning to `c1csc(CNc2ncnc3ccc(-c4ccc5c(c4)OCO5)cc23)c1`, the Potency result in assay [1] and in assay [2] was “inactive” each time.
As for `O=C1CCCC2=C1C(c1[nH]ncc1Cl)N=C(Nc1nccs1)N2` (stereo not given), the Potency result in assay [1] and in assay [2] was “inactive” each time.
For `O=C(Nc1nc2cc(C(F)(F)F)ccc2s1)c1ccc(-c2cccc([N+](=O)[O-])c2)o1`, the Potency entry in assay [1] and in assay [2] was “inactive” in each case.
